In the library only some 19% were active in any assay of this set; here they are far more common.
IL-1B inflam inh – inflammasome signaling inhibition, IL-1 beta readout; THP-1 LPS/ATP IL-1B secretion, AlphaLISA, 16 h; active compounds read low; activity change, % at 57.5 µM; 360,000 tested, 4.7% active; AID 743279; in the data active = activity change below about -50%; inconclusive = mostly about -30% to -49%
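THP-1 cells pretreated 1 hr with compounds (up to 57.5 uM final), then stimulated with LPS (250 ng/mL final) plus ATP (1.25 mM final); secreted IL-1B measured by AlphaLISA after 16 hr, decreased signal indicating inhibition.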
DT40 TDP1 no CPT – qHTS for Inhibitors of human tyrosyl-DNA phosphodiesterase 1 (TDP1): qHTS in cells in absence of CPT | Potency, µM (highest dose often 46.2 µM), inactives show top-dose activity change, negative = growth inhibition, actives largely listed as inhibitors | 420,000 tested, 15% active | DT40 Tdp1-/- hTDP1 cells, no CPT, ATP luminescence, 48 h; note: potency is the fitted concentration of half-maximal effect; nearly all actives have a fitted effect of over 55% in size
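Chicken DT40 Tdp1-/- cells stably complemented with human TDP1 were seeded at 400 cells/well with DMSO in place of 20 nM camptothecin. After compound pinning, cells grew at least 48 hr at 37 °C; viability read by CellTiter-Glo luminescence.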
ELG1 repair inh – ELG1-dependent DNA repair inhibition; HEK293T ELG1-luciferase reporter, luminescence, 16 h; DNA damage induced by 5-fluorouridine; Potency, µM (doses to about 46.1 µM), for inactives: at the highest dose activity change, negative = inhibition, actives largely listed as inhibitors; 330,000 tested, 2.3% active; AID 504467; note: potency is the fitted concentration of half-maximal effect; nearly all actives have a fitted effect of over 55% in size
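Reporter activity after DNA damage by 5-fluorouridine is monitored. Compound-treated cells incubate 16 hr at 37 °C, then ONE-Glo is added for 30 min before luminescence reading.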
TDP1 cell CPT – growth inhibition of DT40 Tdp1-/-;hTDP1 cells with camptothecin (screen for TDP1 inhibitors). Potency, µM (doses to about 46.2 µM), for inactives: at the top dose activity change, negative = growth inhibition, hits mostly inhibitors. chicken DT40 Tdp1-/-;hTDP1 cells + 20 nM CPT, ATP luminescence, 48 h. AID 686979. 420,000 tested, 12% active; note: potency is the fitted concentration of half-maximal effect; nearly all actives have a fitted effect of over 55% in size
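Chicken DT40 Tdp1-/- cells complemented with human TDP1, 400 cells/well, exposed to compounds plus 20 nM camptothecin for at least 48 h at 37 C; viability read as ATP content by CellTiter-Glo luminescence.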
TDP1 block – blocks human tyrosyl-DNA phosphodiesterase 1 | Q9NUW8 | Potency, µM (top dose mostly 130 µM), for inactives: top-dose activity change, negative = inhibition, actives largely listed as inhibitors | recombinant TDP1, AlphaScreen DNA substrate cleavage | 350,000 tested, 0.28% active; note: potency is the fitted concentration of half-maximal effect; nearly all actives have a fitted effect of over 40% in size
Target sequence (Q9NUW8 whole entry, looked up): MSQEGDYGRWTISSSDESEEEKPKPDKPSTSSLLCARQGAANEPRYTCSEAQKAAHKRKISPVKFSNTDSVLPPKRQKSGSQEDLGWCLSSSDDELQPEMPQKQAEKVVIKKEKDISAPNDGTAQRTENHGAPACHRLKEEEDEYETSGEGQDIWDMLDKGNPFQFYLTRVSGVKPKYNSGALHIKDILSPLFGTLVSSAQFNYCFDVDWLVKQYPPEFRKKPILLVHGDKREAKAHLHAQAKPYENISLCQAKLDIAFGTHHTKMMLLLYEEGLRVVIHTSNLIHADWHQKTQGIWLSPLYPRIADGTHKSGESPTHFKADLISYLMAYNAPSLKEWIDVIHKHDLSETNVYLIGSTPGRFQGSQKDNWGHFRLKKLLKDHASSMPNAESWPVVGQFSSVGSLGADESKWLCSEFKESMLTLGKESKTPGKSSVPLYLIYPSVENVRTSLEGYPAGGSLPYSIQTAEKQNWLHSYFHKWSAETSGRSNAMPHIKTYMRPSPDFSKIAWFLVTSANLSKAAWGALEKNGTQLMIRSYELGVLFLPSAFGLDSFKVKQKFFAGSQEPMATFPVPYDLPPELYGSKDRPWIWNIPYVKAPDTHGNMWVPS
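Recombinant E. coli-expressed Tdp1 (1 nM) preincubated with compound 15 min at RT, then 5'-biotin/3'-phosphotyrosine-FITC DNA substrate (15 nM) added for 5 min. AlphaScreen beads (10 ug/ml) added, 10 min RT; tyrosine-FITC cleavage read as signal loss.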
Giardia kill – Giardia lamblia killing; Giardia lamblia trophozoite viability; activity change, % at 7.66 µM, hits read low; 340,000 tested, 0.15% active; in the data active = activity change below about -80%; inconclusive = between about -30% and that limit;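 note: parasites exposed to compound for two days anaerobically before the ATP read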
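Each well holds 100 Giardia trophozoites and compound. After two days (48 hrs) at 37 deg C in anaerobic conditions, ATP is quantified by luminescence.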
The depositor's hits bear a star; ? = inconclusive; nt = not tested or not shown; [ ] = remark or other dose. Unless noted, calls come from the whole dose curve; as a rule, active = well fitted curve in the direction sought with a large enough effect; inconclusive = small, poorly fitted or top-dose-only effect, or another doubt; inactive = no such curve, though single readings can be large; an effect the other way counts as inactive or inconclusive. % is set by controls: 0 for no effect and ±100 for the full control effect.

SMILES | IL-1B inflam inh | DT40 TDP1 no CPT | ELG1 repair inh | TDP1 cell CPT | TDP1 block | Giardia kill
CCCC(=O)N(Cc1cc(=O)[nH]c2ccccc12)c1ccc(OC)cc1 | 0.7 | -14.2% | -18.2% | 0.0% | nt | -7.8
CCOC(=O)c1cnc2ccc(OC)cc2c1NCCc1ccccc1 | nt | 10.3µM* | nt | ? | -0.4%[12.3 µM] | nt
Cc1cc(C)c(NS(=O)(=O)c2ccc(-c3cnc(C4CC4)o3)cc2)c(C)c1 | nt | 0.0184µM* | nt | 0.581µM* | 1.2% | nt
CCOC(=O)N1CCC(N2C(=O)c3ccccc3C2Nc2cc(OC)c(OC)c(OC)c2)CC1 (stereo not given) | -19.0 | ? | ? | ? | 0.0% | -4.3
CCOc1ccc2[nH]c(C(=O)N/N=C/c3ccc(OC)cc3)cc2c1 | 63.2 | 0.581µM* | ? | 0.581µM* | nt | -21.4
CCc1cccc(-n2nnc(S(=O)(=O)c3ccc(OC)cc3)c2C)c1 | nt | ? | nt | -19.0% | -3.5% | nt
O=CN1CCN(c2c([N+](=O)[O-])c(=O)oc3ccccc23)CC1 | 12.1 | ? | 12.5% | -18.2% | nt | -12.3
CCOC(=O)N(C)c1c(CC)nc2c(OCc3ccc(F)cc3)cccn12 | -10.0 | ? | nt | ? | nt | nt
CCCCCC1CC(=O)NC1(C(=O)OCC)C(=O)OCC (stereo not given) | -64.0* | -1.6% | nt | 21.9% | nt | 1.6
CC1CCN(C(=O)Cn2c(=O)n(Cc3ccco3)c(=O)c3sccc32)CC1 | 7.2 | -21.3% | 2.1% | -0.3% | nt | -22.7
O=C(Nc1ccc2c(c1)OCCO2)c1ccccc1F | -8.9 | 14.6µM* | ? | 7.31µM* | 2.0% | ?
CN(C)c1ccc(NC(=O)CN2C(=O)c3ccccc3C2=O)cc1 | 6.6 | -3.5% | 12.3% | 1.0% | nt | 11.3
CCOC(=O)CSc1nc2c(sc3ccccc32)c(=O)n1Cc1ccc(OC)cc1 | nt | ? | nt | -27.0% | -4.4% | nt
CC(C)(C)OC(=O)Cc1nnc(C(C(=O)OCc2ccccc2)c2ccccc2)o1 (stereo not given) | nt | nt | nt | nt | -7.8% | nt
CCCCN(CC)CCCNC(=O)c1nn(-c2ccc(OC)cc2)c(=O)c2c1c1ccccc1n2C | nt | -8.2% | nt | -9.4% | -4.7% | nt
O=C(COc1ccc2c(-c3ccccc3)cc(=O)oc2c1)NCCCn1ccnc1 | -15.4 | ? | ? | 18.4µM* | nt | -14.6
COc1ccc(-c2cc3nc(C4CCN(C(=O)OC(C)(C)C)CC4)c(C(=O)Nc4cc(C)cc(C)c4)cn3n2)cc1 | nt | 16.4µM* | nt | ? | 1.3% | nt
Cn1nnc2c(NCc3c(F)cccc3F)ncnc21 | nt | -23.6% | nt | 4.0% | 0.0% | nt
CCOc1ccc(CCNC(=O)c2sc3nc4n(c(=O)c3c2C)CCC4)cc1 | 38.7 | 3.7% | ? | -21.1% | 1.8% | -12.2
CC(C)CCNC(=O)CN1C(=O)c2cccnc2Sc2ccccc21 | nt | -16.1% | nt | -15.6% | -0.6% | nt
Cc1cccc(-n2ncc3c(N4CCCCCC4)ncnc32)c1 | nt | 20.6µM* | nt | ? | 10.4% | nt
COc1ccccc1C(=O)NC1CC(C)(C)NC(C)(C)C1 | 20.8 | 0.7% | 1.4% | -0.6% | nt | 2.3
CSc1ccccc1-c1cnc(NC(C)=O)cn1 | -26.0 | -47.2% | nt | 2.59µM* | nt | nt
OC[C@H]1O[C@@H](n2cnc3c(NCc4ccco4)ncnc32)[C@H](O)[C@@H]1O | 73.5 | 2.06µM* | nt | 2.31µM* | 6.9% | -3.8
CN(Cc1ccc(Cl)cc1Cl)C(=O)Cc1ccc(S(=O)(=O)N2CCOCC2)s1 | 4.2 | ? | nt | ? | nt | nt
SMILES | IL-1B inflam inh | DT40 TDP1 no CPT | ELG1 repair inh | TDP1 cell CPT | TDP1 block | Giardia kill
CCOC(=O)Cn1c(S(=O)(=O)Cc2cccc(F)c2)nc(-c2ccccc2)c1-c1ccccc1 | -20.3 | 10.3µM* | 2.8% | 8.2µM* | -1.1% | 16.0
Cc1cccc(N(Cc2cc(=O)[nH]c3ccccc23)C(=O)CCl)c1 | -107.0* | 5.17µM* | ? | 4.11µM* | nt | 4.6
C=CCN=c1scc(C)n1/N=C/c1ccc(O)c(O)c1 | 44.1 | 7.31µM* | ? | 16.4µM* | 6.0% | -2.4
CC(C)C[C@H](NC(=O)c1nc[nH]c1C(=O)NCc1ccc(CNC(=O)OC(C)(C)C)cc1)C(=O)OCc1ccccc1 | -0.2 | 20.6µM* | ? | ? | nt | 14.1
COc1ccc(CNC(=O)C2CCC(=O)N(C3CCCCCC3)C2)c(OC)c1 (stereo not given) | 12.1 | 8.2µM* | nt | 16.4µM* | nt | nt
COc1ccc(CCNC(=O)Cn2ccc3cc(S(=O)(=O)N4CCCCC4)ccc32)cc1OC | nt | ? | nt | ? | 5.6% | nt
Cc1nn(Cc2c(Cl)cccc2Cl)c(C)c1NC(=O)c1cc(C(C)C)on1 | 21.3 | 20.6µM* | ? | 18.4µM* | 4.9% | 15.1
O=C(Nc1ccc(Cl)c(C(F)(F)F)c1)c1ccncc1 | -8.7 | 14.6µM* | 7.1% | ? | -2.8% | 3.5
COc1ccccc1C(=O)O[C@H]1[C@H](Cc2ccccc2)NS(=O)(=O)[C@H]2C[C@@H]3C=C[C@]12O3 | -4.0 | 6.7% | 5.5% | -27.9% | 0.7% | 4.2
O=C(c1cccc(F)c1)N1CCC2(CCN(Cc3cc(C(F)(F)F)cc(C(F)(F)F)c3)CC2)CC1 | nt | 18.4µM* | nt | ? | nt | nt
Cc1cc(C)c(S(=O)(=O)CCC(C)C)c(=O)[nH]1 | 19.7 | 6.9% | 5.9% | 9.6% | 2.7% | 17.3
COc1cc(OC)c(NC(=O)Nc2nnc(N(C)C3CCCCC3)s2)cc1Cl | nt | 8.2µM* | nt | 20.6µM* | 0.0% | nt
CC1CCN(S(=O)(=O)c2ccc(N3CCCCS3(=O)=O)cc2)CC1 | nt | ? | nt | -17.3% | -6.2% | nt
CC(=O)Nc1ccc(-c2nnc3n(CC(C)C)c(=O)c4ccccc4n23)cc1 | nt | ? | nt | ? | 5.7% | nt
COc1ccc(C2=NN(CN3C(=O)C(=O)c4ccccc43)C(c3ccc(OC)cc3)C2)cc1 (stereo not given) | -20.3 | ? | ? | ? | 5.3% | 16.5
COc1ccc(CCNC(=O)CSc2cn(CCNC(=O)c3cccc(C(F)(F)F)c3)c3ccccc23)cc1OC | nt | 14.6µM* | nt | 20.6µM* | 3.2% | nt
Cc1cccc(S(=O)(=O)N2CN(Cc3ccco3)c3nc4ccccc4nc32)c1 | -13.2 | ? | 6.8% | 18.4µM* | 5.9% | -18.3

High-throughput results as filed in PubChem BioAssay.
